# Most compounds without a hit are left out; they make up all but 1.2% or so of the library.
# Avidin bead fluor: compound fluoresces at 488/530 nm on avidin beads; compound fluorescence 488/530 nm, flow cytometry; active compounds read high; fluorescence (KMESF) at 10 µM; 220,000 tested, 0.38% active; AID 1775; in the data active = fluorescence above about 47
# RGS4-Gao reg: human RGS4-Galphao interaction regulation; P09471; Multiplexed bead flow cytometry, RGS4-Galphao binding; actives lie on both sides; binding response (% of control), % at 10 µM; 220,000 tested, 0.33% active; AID 1415; in the data active = binding response below about 49% or above about 150%; inactive = in between;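 also: fluorescent Galphao activated with aluminum fluoride binding bead-coupled RGS4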
# RGS7-Gao: human RGS7-Galphao interaction regulation | P09471 | Multiplexed bead flow cytometry, RGS7-Galphao binding; actives lie on both sides | binding response (% of control), % at 10 µM | 220,000 tested, 0.35% active | AID 1439; in the data active = binding response below about 49% or above about 150%; inconclusive = no clear call, values can overlap the other calls; inactive = in between;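 also: fluorescent Galphao held in activated GDP-AlF4 state binding bead-coupled RGS7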
# RGS16-Gao: regulators of human RGS16-Galphao interaction. O15492+P09471. bead-based flow cytometry RGS16-Galphao binding, fluorescence; actives lie on both sides. binding response (% of control), % at 10 µM. 220,000 tested, 0.38% active. AID 1441;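 also: Galphao activated by GDP with aluminum fluoride before binding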
# GSH fluor: GSH bead compound fluorescence profile | GSH beads flow cytometry, compound fluorescence 488/530 nm; active compounds read high | fluorescence (KMESF) at 10 µM | 190,000 tested, 0.25% active | AID 1776; in the data active = fluorescence above about 89;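 also: glutathione beads carrying GST-tagged Bcl family fusion proteins plus one bare bead set; values are compound well signal with DMSO vehicle wells as background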
# RGS8-Gao: regulators of human RGS8-Galphao interaction. multiplexed bead flow cytometry, RGS8-Galphao binding; actives lie on both sides. P09471. response (percent of control binding), % at 10 µM. AID 1423. 220,000 tested, 0.34% active; in the data active = response below about 60% or above about 140%; inactive = in between;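 also: Galphao activated as the GDP aluminium fluoride complex binding bead-coupled RGS8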
# RGS-Gao: regulators of human RGS4-Galphao interaction | AID 1504 | RGS4–Galpha-o binding response, % at 10 µM | multiplexed bead flow cytometry, RGS–Galpha-o binding | shares compounds with RGS16-Gao | 1,600 tested, 99% active;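 also: fluorescently labeled Galpha-o bound to GDP with aluminium fluoride binding biotinylated RGS beads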
# Biotin-avidin: interferes with biotinylated probe binding to avidin beads; inhibition, % at 10 µM; shares compounds with RGS16-Gao; streptavidin beads, fluorescein-biotin binding, flow cytometry; 1,700 tested, under 10 active;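 active = inhibition above 50%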;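 also: median green fluorescence of gated singlet beads compared with DMSO control wells; 0% = DMSO wells and 100% = complete loss of bead fluorescence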
# RGS8-Gao confirm: confirmation of regulators of human RGS8-Galphao interaction; binding response (% of control), % at 10 µM; shares compounds with RGS16-Gao; 1,700 tested, 3% active; bead-based flow cytometry RGS8-Galphao binding, fluorescence; actives lie on both sides; in the data active = binding response below about 72% or above about 130%; inactive = in between;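 also: Galphao activated as GDP AlF4 complex before binding bead RGS8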
# RGS7-Gao single: RGS7-Galphao interaction regulation, single point confirmation | shares compounds with RGS16-Gao | bead-based flow cytometry RGS7-Galphao binding; actives lie on both sides | response (percent of control binding), % at 10 µM | 1,700 tested, 7.8% active | AID 1837; in the data active = response below about 75% or above about 130%; inactive = in between;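 also: fluorescent Galphao activated with GDP and aluminum fluoride binding bead-coupled RGS7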
# RGS16-Gao conf: RGS16-Galphao interaction regulation, single point confirmation; shares compounds with RGS16-Gao; bead-based flow cytometry, RGS16-Galphao binding; actives lie on both sides; response (% of control binding), % at 10 µM; 1,700 tested, 4% active; AID 1838; in the data active = response below about 74% or above about 130%; inactive = in between;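 also: Galphao activated as the GDP aluminium fluoride complex binding bead-coupled RGS16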
# RGS4-Gao single: confirmation of regulators of human RGS4-Galphao interaction | shares compounds with RGS16-Gao | RGS4-Galphao binding, multiplexed bead flow cytometry; actives lie on both sides | binding response (% of control), % at 10 µM | 1,700 tested, 4% active | AID 1840; in the data active = binding response below about 74% or above about 130%; inactive = in between
# RGS19-Gao single: RGS19-Galphao interaction regulation, single point confirmation. shares compounds with RGS16-Gao. bead-based flow cytometry RGS19-Galphao binding; actives lie on both sides. response (percent of control binding), % at 10 µM. 1,700 tested, 5% active. AID 1841; in the data active = response below about 50% or above about 160%; inactive = in between;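 also: 100% = no compound control and 0% = blank background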
# Target sequence (P09471 whole entry, looked up): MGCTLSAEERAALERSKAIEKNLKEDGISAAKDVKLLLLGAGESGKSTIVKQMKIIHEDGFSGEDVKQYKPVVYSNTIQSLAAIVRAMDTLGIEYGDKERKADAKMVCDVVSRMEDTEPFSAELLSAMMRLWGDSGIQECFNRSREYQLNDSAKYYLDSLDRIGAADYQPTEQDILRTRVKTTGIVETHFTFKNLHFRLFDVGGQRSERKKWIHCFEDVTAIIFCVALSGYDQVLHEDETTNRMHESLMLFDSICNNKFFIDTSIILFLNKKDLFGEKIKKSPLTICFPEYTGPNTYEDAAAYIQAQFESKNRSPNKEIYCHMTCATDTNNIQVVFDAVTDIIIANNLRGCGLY
# Target sequence (P49795 whole entry, looked up): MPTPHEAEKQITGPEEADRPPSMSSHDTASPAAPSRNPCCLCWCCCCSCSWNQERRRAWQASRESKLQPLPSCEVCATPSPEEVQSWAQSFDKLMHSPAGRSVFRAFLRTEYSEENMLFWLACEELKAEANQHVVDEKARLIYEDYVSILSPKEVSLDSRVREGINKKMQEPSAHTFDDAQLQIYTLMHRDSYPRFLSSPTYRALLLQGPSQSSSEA
# * marks the source's active call; other numbers are inactive results; u = inconclusive; x = no result shown; [ ] = remark or other dose. Unless noted, no rule for the calls is given here.
SMILES,Avidin bead fluor,RGS4-Gao reg,RGS7-Gao,RGS16-Gao,GSH fluor,RGS8-Gao,RGS-Gao,Biotin-avidin,RGS8-Gao confirm,RGS7-Gao single,RGS16-Gao conf,RGS4-Gao single,RGS19-Gao single
C=Cn1nc(C)c2ccccc2c1=O,0,25*,14*,17*,31,16*,x,1,99,100,99,99,104
CC(=O)Nc1ccccc1C(F)(F)F,2,22*,u,30,x,48*,x,1,106,113,105,108,96
COC(=O)CCC(=O)Nc1sc(C)c(C)c1C(N)=O,x,x,x,x,44,x,x,0,82,73*,70*,69*,44*
O=C(C(c1ccccc1)c1ccccc1)N1CCN(CCN2C(=O)c3cccc4cccc(c34)C2=O)CC1,6,103,x,103,9,102,x,-1,100,96,103,97,127
CC1(C)Cc2c(sc(NC(=O)c3ccco3)c2C#N)CO1,x,-105*,-35*,-105*,13,2.6*,x,2,101,103,102,102,99
CCOc1ccccc1C(=O)NCCC(=O)O,6,115,109,253,17,134,x,x,x,x,x,x,x
Cc1cc([N+](=O)[O-])cc(/C=N\NC(=O)C2COc3ccccc3O2)c1O (stereo unspecified),7,98,u,98,x,98,x,x,x,x,x,x,x
Cc1cnc(NC(=O)CCNC(=O)c2ccc([N+](=O)[O-])cc2)s1,6,102,100,101,16,103,x,x,x,x,x,x,x
CCn1c(C)nc2cc(C(=O)N/N=C/c3ccccc3)ccc21,13,98,97,98,23,101,x,x,x,x,x,x,x
COc1ccc(-n2c(SCC(=O)Nc3cc(C)on3)nc3c(c2=O)SCC3)cc1,5,122,117,355,26,166*[activator],122*,0,99,92,97,99,100
CN(Cc1ccccc1)C(=O)c1nc2ccccn2c1CN1CCC(N2CCOCC2)CC1,6,108,u,106,x,101,x,x,x,x,x,x,x
COc1ccccc1OCCCCOc1ccccc1C(C)=O,-4,18*,7.4*,6.0*,11,15*,x,0,102,98,102,102,100
Cc1ccc(C2CC(c3ccccc3)=NN2C(=S)Nc2ccccc2)o1 (stereo unspecified),-1,-31*,-7.6*,-20*,11,11*,x,1,94,100,98,98,97
CC(C)C(C(=O)N1CCN(C(=O)OC(C)(C)C)CC1)n1cc(-c2cn([C@@H](C)C(=O)N3CCN(C(=O)OC(C)(C)C)CC3)nn2)nn1 (stereo partly specified),10,107,u,103,x,101,x,x,x,x,x,x,x
Cc1ccc(N=Nc2ccc(O)c3ncccc23)cc1,4,68,65,10*,3,71,68*,-4,102,96,106,96,84
CCOC(=O)CSc1nnc(Cn2nnc3ccccc32)n1-c1ccc(F)cc1,7,105,u,99,x,101,x,x,x,x,x,x,x

# Source: PubChem (NMMLSC)
